# Measured values published in PubChem BioAssay (NCATS).
# Records with an inconclusive call do not appear. Entries that show only a call come without a potency. Values without a mark were called inactive. Activity calls are given as the source filed them. Calls come from the whole dose curve; as a rule, active = well fitted curve in the direction sought with a large enough effect; inconclusive = small, poorly fitted or top-dose-only effect, or another doubt; inactive = no such curve, though single readings can be large; an effect the other way counts as inactive or inconclusive.
# Assays:
# [1] = molecular target: Cytochrome P450 3A7 (Homo sapiens) (UniProt P24462); test: Cytochrome P450 family 3 subfamily A member 7 (CYP3A7) small molecule antagonists: luciferase biochemical qHTS assay (AID 1963596); note: nearly all actives have a fitted effect of over 40% in size
# Summary of the method: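 Compounds were screened in qHTS format for interference with CYP3A7 turnover of a proluciferin substrate. Reactions ran 1 h at room temperature after NADPH regeneration solution was added, then luciferin product was detected by luminescence.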
# [2] = Viability qHTS for spleen associated tyrosine kinase inhibitor (SYKi) naive MV4-11 cells (AID 1963823); note: nearly all actives have a fitted effect of over 40% in size; note: potency is the fitted concentration of half-maximal effect
# Summary of the method: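 qHTS, SYK inhibitor-naive MV4-11; 500 cells/well; 72 hr compound exposure, 37 C; CellTiter-Glo added, 10 min RT; luminescence read.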
# [3] = Viability qHTS for spleen associated tyrosine kinase inhibitor (SYKi) drug resistant MV4-11 cells (AID 1963824); note: nearly all actives have a fitted effect of over 35% in size
# Summary of the method: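 CellTiter-Glo luminescence, read 10 min after reagent addition, reports viability after a 72 hr compound exposure. Cells are an MV4-11 line made resistant to SYK inhibition, seeded at 500 per well onto compound-containing plates.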
# Cytochrome P450 3A7 (Homo sapiens), sequence (P24462 whole entry, looked up): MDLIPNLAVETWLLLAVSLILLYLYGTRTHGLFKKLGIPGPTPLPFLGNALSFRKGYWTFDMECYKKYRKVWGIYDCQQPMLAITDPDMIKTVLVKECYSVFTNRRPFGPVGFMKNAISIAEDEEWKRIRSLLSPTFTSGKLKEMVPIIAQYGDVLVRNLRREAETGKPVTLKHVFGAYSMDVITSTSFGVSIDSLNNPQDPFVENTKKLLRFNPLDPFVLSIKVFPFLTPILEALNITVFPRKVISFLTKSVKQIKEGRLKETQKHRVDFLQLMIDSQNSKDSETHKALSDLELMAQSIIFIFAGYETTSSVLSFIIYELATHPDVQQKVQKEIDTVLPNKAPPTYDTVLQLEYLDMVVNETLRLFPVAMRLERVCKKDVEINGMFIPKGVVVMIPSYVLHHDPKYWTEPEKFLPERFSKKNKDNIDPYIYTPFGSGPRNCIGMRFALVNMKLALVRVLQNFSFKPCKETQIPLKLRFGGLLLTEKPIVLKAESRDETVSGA
smiles,measurement,setting,value
Cc1nnc(-c2ccc(-c3ccc(C(=O)Nc4ccc(O)c(N5CCN(C)CC5)c4)cc3)c(C)c2)o1,Potency,[1],inactive
same,Potency,[2],inactive
c1ccc(-c2csc(N3CCOCC3)n2)cc1,Potency,[1],inactive
same,Potency,[2],inactive
CC1(C)CC(NC(=O)C(=O)Nc2ccc(Cl)cc2)CC(C)(C)N1,Potency,[1],inactive
same,Potency,[2],inactive
Cc1ccc(C2=Nc3ccccc3N(CC(=O)Nc3ccccc3F)C(=O)C2)cc1C,Potency,[1],inactive
Cc1cccc(C#Cc2cc(F)cc(C#N)c2)n1,Potency,[1],inactive
same,Potency,[2],inactive
C[C@@H](Nc1cc(NS(=O)(=O)N2CCC2)nc(SCc2cccc(F)c2F)n1)[C@@H](O)CO,Potency,[1],inactive
same,Potency,[2],inactive
CCC(=C(c1ccc(OCCN2CCCC2)cc1)c1ccc(OCCN2CCCC2)cc1)c1ccccc1,"activity change, negative = inhibition",[1],0% [at 11.5 µM]
CC(C)C[C@H](NC(=O)CNC(=O)[C@H](Cc1ccc(O)cc1)NC(=O)[C@H](CO)NC(=O)[C@H](Cc1c[nH]c2ccccc12)NC(=O)[C@H](Cc1cnc[nH]1)NC(=O)[C@@H]1CCC(=O)N1)C(=O)N[C@@H](CCCN=C(N)N)C(=O)N1CCC[C@H]1C(=O)NCC(N)=O (stereo in doubt),Potency,[1],inactive
CC(C)NC(=O)c1ccc(C#Cc2ccncc2)cn1,Potency,[1],inactive
CNC(C)C(=O)NC(C(=O)N1CCCC1C(=O)Nc1cccc2ncccc12)C(C)C (configuration not stated),Potency,[1],inactive
same,Potency,[2],inactive
CC(CC(C#N)(c1ccccc1)C(C)C)N(C)C (configuration not stated),Potency,[1],inactive
same,Potency,[2],inactive
COc1ccc(NC(=O)c2ccc(-c3ccc(C(N)=O)cc3C)cc2)cc1N1CCN(C)CC1,Potency,[1],inactive
O=C(OCc1ccccc1)c1cccnc1,Potency,[1],inactive
O=C(Cn1c2ccccc2c2nc3n(c(=O)c21)CCS3)N1CCCC1,Potency,[1],inactive
same,Potency,[2],inactive
CC(C)C[C@@H](C(=O)N[C@@H](Cc1ccc(OCc2ccccc2)cc1)C(=O)NC(C)(C)C)N(C)Cc1ccc(C(C)(C)C)cc1,Potency,[1],inactive
same,Potency,[2],inactive
CCCCC(=O)O,Potency,[1],inactive
Cc1cc(Nc2ncc3cc(-c4c(Cl)cccc4Cl)c(=O)n(C)c3n2)ccc1F,Potency,[1],inactive
same,Potency,[2],461 nM (active)
O=C(Cn1c(=O)n(-c2ccc(Cl)cc2)c(=O)c2oc3ccccc3c21)Nc1ccccc1,Potency,[1],inactive
O=C(O)CN(CCN(CC(=O)O)CC(=O)O)CCN(CC(=O)O)CC(=O)O,Potency,[1],inactive
same,Potency,[2],inactive
CC1(c2nc3c(C(N)=O)cccc3[nH]2)CCCN1 (configuration not stated),Potency,[1],inactive
COc1cc(C(=O)NC(c2ccc(Cl)cc2)c2cc(Cl)c3cccnc3c2O)cc(OC)c1OC (configuration not stated),Potency,[1],inactive
OC[C@H]1O[C@@H]2O[C@H]3[C@H](O)[C@@H](O)[C@@H](O[C@H]4[C@H](O)[C@@H](O)[C@@H](O[C@H]5[C@H](O)[C@@H](O)[C@@H](O[C@H]6[C@H](O)[C@@H](O)[C@@H](O[C@H]7[C@H](O)[C@@H](O)[C@@H](O[C@H]1[C@H](O)[C@@H]2O)O[C@@H]7CO)O[C@@H]6CO)O[C@@H]5CO)O[C@@H]4CO)O[C@@H]3CO,Potency,[1],inactive
CCc1cnc(N2CCC(c3nc(COc4ccc(-n5cnnn5)cc4)cs3)CC2)nc1,Potency,[1],inactive
N#Cc1cc(F)cc(-c2nc(-c3ccccn3)no2)c1,Potency,[1],inactive
same,Potency,[2],inactive
same,Potency,[3],inactive
